Some test systems named below: NCI-H23 lung; NCI-H226 lung; NCI-H322M lung; HOP-62 NSCLC; NCI-H460 lung; NCI-H522 lung; A549/ATCC NSCLC; 786-0 renal; COLO 205 colon; DU-145 prostate; K-562 leukemia; MALME-3M melanoma; MDA-MB-231 breast; RXF 393 renal; SF-268 CNS; SF-295 CNS; SF-539 CNS; UACC-257 melanoma; M14 melanoma.
Common to all, as to experiment: NCI-60 one-dose screen, 48 h (100 = growth as untreated, 0 = no growth, -100 = all killed)
Conditions in all cases: 10 µM unless noted

The panel holds about 83,000 compounds, 20% with a hit somewhere; the sample as a whole holds those more often.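 Assay: single dose, 48 h. Readout: percent growth (0 = no net growth; negative = cell death). Active: <10.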 Values without a mark were called inactive. Activity calls are given as the source filed them.

Regarding `CN1C(=O)N(C)C2C1NN=c1s/c(=C\c3ccsc3)c(=O)n12` (configuration not stated), the growth with NCI-H23 lung was 59.4%; with NCI-H226 lung it was 46.1%; with NCI-H322M lung, 65.1%; in the test on HOP-62 NSCLC, 46.8%; with NCI-H460 lung, 18.2%; in the test on NCI-H522 lung, 26.4%. Moreover, the growth in the test on A549/ATCC NSCLC is 42.2%; in the test with 786-0 renal, 47.6%; in the test on COLO 205 colon, 41.1%; with DU-145 prostate, 74.9%; with K-562 leukemia, 13.5%; in the test with MALME-3M melanoma it was 54.3%. In addition, the growth in the test with MDA-MB-231 breast is 66.8%; with RXF 393 renal, 51.6%; in the test with SF-268 CNS, 64.4%; with SF-295 CNS, 25%; with SF-539 CNS, 40.2%; in the test with UACC-257 melanoma, 60.9%. In addition, the growth in the test on M14 melanoma is 22.7%.

For `CS(=O)(=O)c1ccc(C(=O)N/N=C/c2ccccc2Cl)cc1`, the growth in the test on NCI-H23 lung was 94.8%; in the test with NCI-H226 lung, 97.4%; in the test on NCI-H322M lung it was 99.2%; in the test with HOP-62 NSCLC it was 87.3%; in the test with NCI-H460 lung, 101%; in the test with NCI-H522 lung it was 96.4%. The growth was 78.4% with A549/ATCC NSCLC; 97.2% in the test on 786-0 renal; 90.9% in the test on COLO 205 colon; 98.8% in the test with DU-145 prostate; 67.5% in the test with K-562 leukemia; 100% in the test with MALME-3M melanoma. The growth in the test on MDA-MB-231 breast was 93.6%; with RXF 393 renal, 117%; in the test with SF-268 CNS, 100%; in the test with SF-295 CNS it was 103%; with SF-539 CNS, 101%; in the test on UACC-257 melanoma, 64.5%. Further, in the test on M14 melanoma, the growth was 91.9%.

For the compound `CCC(=O)NC1=C(Cl)C(=O)C(NC(=O)CC)=C(Cl)C1=O`, the growth is 94% in the test on NCI-H23 lung; 113% in the test with NCI-H226 lung; 107% with NCI-H322M lung; 111% with HOP-62 NSCLC; 108% with NCI-H460 lung; -82.7% (active) in the test on NCI-H522 lung. Besides, the growth with A549/ATCC NSCLC was 103%; in the test on 786-0 renal, 105%; in the test with COLO 205 colon, -91.4% (active); with DU-145 prostate, 44.3%; in the test on K-562 leukemia it was -24.3% (active); in the test on MALME-3M melanoma it was -63.4% (active). Also, the growth in the test on MDA-MB-231 breast is 91.6%; in the test on RXF 393 renal it was 39.9%; in the test with SF-268 CNS, 118%; with SF-295 CNS it was 137%; in the test with SF-539 CNS, 117%; with UACC-257 melanoma it was 107%. The growth in the test with M14 melanoma is 93.7%.

In the case of `O=S(=O)(Cc1ccc(Cl)cc1Cl)c1ccc(Cl)cc1`, the growth is 50.2% with NCI-H23 lung; 69.3% in the test on NCI-H226 lung; 50.3% in the test with NCI-H322M lung; 36.5% with HOP-62 NSCLC; 18.4% in the test with NCI-H460 lung; -5.62% (active) in the test with NCI-H522 lung. In addition, the growth in the test with A549/ATCC NSCLC is 30.7%; in the test with 786-0 renal, 30.2%; with COLO 205 colon it was 8.87% (active); in the test on DU-145 prostate it was 41%; in the test with K-562 leukemia, 10.5%; with MALME-3M melanoma, 58%. In addition, the growth in the test on MDA-MB-231 breast was 49.8%; in the test on RXF 393 renal it was -15.6% (active); with SF-268 CNS it was 67.8%; in the test with SF-295 CNS, 2.18% (active); in the test with SF-539 CNS, 12.7%; in the test with UACC-257 melanoma it was 77.4%. For the same compound, the growth with M14 melanoma was 9.79% (active).

As to `NS(=O)(=O)c1ccc(CCn2c(SCC(=O)N/N=C/c3cc4ccccc4[nH]3)nc3ccccc3c2=O)cc1`, the growth in the test with NCI-H23 lung was 58.8%; in the test on NCI-H226 lung, 76.6%; with NCI-H322M lung, 83.7%; in the test with HOP-62 NSCLC, 68.7%; in the test with NCI-H460 lung it was 30.4%; in the test on NCI-H522 lung, 19.5%. Further, the growth in the test with A549/ATCC NSCLC was 84.3%; with 786-0 renal it was 78.9%; in the test on COLO 205 colon, 74.4%; in the test with DU-145 prostate it was 64.8%; in the test on K-562 leukemia it was 27.5%; in the test on MALME-3M melanoma, 38.8%. Further, the growth with MDA-MB-231 breast is 61.7%; in the test with RXF 393 renal it was 91%; with SF-268 CNS, 89.2%; with SF-295 CNS, 90.9%; with SF-539 CNS, 82.8%; in the test on UACC-257 melanoma, 82.6%. In addition, the growth in the test with M14 melanoma was 74%.

Turning to `CCCCCCCCN=C(NCCCCCCCC)SCc1cccc2ccccc12`, the growth in the test with NCI-H23 lung is -81.2% (active); with NCI-H226 lung, -84.2% (active); in the test with NCI-H322M lung it was -1.49% (active); in the test with HOP-62 NSCLC, -97.7% (active); with NCI-H460 lung it was -89.1% (active); in the test on NCI-H522 lung it was -83.3% (active). In addition, the growth in the test on A549/ATCC NSCLC was -75.8% (active); in the test with 786-0 renal, -88.1% (active); in the test on COLO 205 colon, -99.7% (active); with DU-145 prostate, -74.3% (active); in the test on K-562 leukemia, -13.4% (active); with MALME-3M melanoma, -44.3% (active). The growth in the test with MDA-MB-231 breast is -92.6% (active); in the test on RXF 393 renal, -78.6% (active); in the test with SF-268 CNS it was -90.8% (active); in the test with SF-295 CNS, -85.1% (active); in the test on SF-539 CNS, -87.1% (active); in the test with UACC-257 melanoma, -77.7% (active). The growth in the test on M14 melanoma was -86.6% (active).

On to `CC(C)c1nc2ccccc2n1CC(=O)N/N=C/c1cccc(O)c1`, for which the growth is 101% with NCI-H23 lung; 105% with NCI-H226 lung; 93.2% in the test on NCI-H322M lung; 97.4% in the test on HOP-62 NSCLC; 102% in the test with NCI-H460 lung; 86.6% in the test on NCI-H522 lung. Further, the growth with A549/ATCC NSCLC was 97.5%; in the test on 786-0 renal, 95.6%; in the test with COLO 205 colon, 108%; with DU-145 prostate it was 104%; in the test on K-562 leukemia, 87%; with MALME-3M melanoma it was 108%. The growth in the test on MDA-MB-231 breast is 93.4%; with RXF 393 renal, 104%; in the test on SF-268 CNS it was 99.2%; in the test with SF-295 CNS, 103%; in the test with SF-539 CNS it was 97.6%; in the test with UACC-257 melanoma, 87.7%. In the test with M14 melanoma, the growth is 94.8%.

`CC1OC(n2c3ccccc3c3c4c(c5c6ccccc6[nH]c5c32)C(=O)N(CCN[C@H]2CCC[C@@H]2N)C4=O)CC(O)C1O` (some centres not stated): the growth is 33.8% in the test with NCI-H23 lung; 40.5% with NCI-H226 lung; 54.2% in the test with NCI-H322M lung; 30.2% in the test on HOP-62 NSCLC; 2.3% (active) in the test on NCI-H460 lung; 16.9% in the test with NCI-H522 lung. Also, the growth in the test with A549/ATCC NSCLC was 25.2%; in the test with 786-0 renal, 50.2%; with COLO 205 colon, 11.5%; with DU-145 prostate, 44.5%; in the test with K-562 leukemia it was 10.2%; in the test with MALME-3M melanoma it was 45.3%. The growth is 37.5% in the test on MDA-MB-231 breast; 63% in the test with RXF 393 renal; 33.5% in the test with SF-268 CNS; 25.6% in the test on SF-295 CNS; 35.3% with SF-539 CNS; 54.9% with UACC-257 melanoma. For the same compound, the growth in the test on M14 melanoma was 36.1%.

Values taken from PubChem BioAssay (NCI).
